PubChem BioAssay (EPA / NIEHS)
The source made the active and inactive calls. The calls were made as follows: active = hit-call score of the fitted dose curve at least 0.9, where 1 is the maximum; inconclusive = response in the unintended direction; inactive = score below 0.9.

Each compound was assayed on DIO3 (gene 1735) (assay: CCTE_GLTED_hDIO3: CCTE's human Deiodinase 3 (DIO3) Inhibition Assay, Great Lakes Toxicology and Ecology Division (GLTED) Lab (AID 2284055);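 as to AC50: potency is for inhibition seen as loss of released iodide signal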).
Method: CCTE_GLTED_hDIO3 is a cell-free, single-readout assay designed to test the inhibitory activity of chemicals toward human iodothyronine Deiodinase type 3 (DIO3) enzyme. Enzyme is incubated in presence of test chemical for 3 hours during which uninhibited enzyme liberates free iodide from substrate. Free iodide is measured in a second step using the Sandell-Kolthoff method.CCTE_GLTED_hDIO3 is the assay component measured from the CCTE_GLTED_hDIO3 assay. It is designed to make measurements of enzyme activity, a form of enzyme reporter, as detected with absorbance signals by spectrophotometry.Data from the assay component CCTE_GLTED_hDIO3 was analyzed into 1 assay endpoint. This assay endpoint, CCTE_GLTED_hDIO3, was analyzed in the positive analysis fitting direction relative to DMSO as the negative control and baseline of activity. Using a type of enzyme reporter, loss-of-signal activity can be used to understand changes in the enzymatic activity as they relate to the gene DIO3. Furthermore, this assay endpoint can be referred to as a primary readout, because the performed assay has only produced 1 assay endpoint. To generalize the intended target to other relatable targets, this assay endpoint is annotated to the 'deiodinase' intended target family, where the subfamily is 'deiodinase Type 3'.
[…] assay, developed at Great Lakes Toxicology and Ecology Division (GLTED) within the EPA's Center for Computational Toxicology and Exposure (CCTE), is designed to test the chemicals' ability to inhibit DIO3. Assay uses human deiodinase type 3 (DIO3) enzyme produced with adenovirus expression system. Assay is based on iodide release measured by the Sandell-Kolthoff method and is run in 96-well plate format with assay plates run in triplicate (n=3). The method used for the deiodinase assay was largely based on Renko et al. (2012, 2015). These works describe the utilization of the SK reaction to measure deiodinase-liberated iodide in a 96-well-plate format. The SK reaction is based on the reduction of the yellow-colored cerium IV to the non-colored cerium III by arsenic, with the rate of this reaction increased in the presence of iodide in a concentration-dependent manner (Sandell and Kolthoff, 1937). Iodinated test chemicals can interfere as competitive inhibitors, or if the stock chemical has contaminating free-iodide present. Other chemicals, e.g.: nitrite, iron, and thiocyanate can interfere with the Sandell-Kolthoff reaction (see Sandell and Kolthoff, 1937).

| Compound | AC50 | outcome |
| --- | --- | --- |
| Cc1oc(-c2ccccc2)nc1CCOc1ccc(C[C@H](Nc2ccccc2C(=O)c2ccccc2)C(=O)O)cc1 | 67.5 µM (active) | – |
| CC(=O)NC1(c2cccc(F)c2)CCN(CC[C@@]2(c3ccc(Cl)c(Cl)c3)CN(c3ccccc3)C(=O)CO2)CC1 | – | inactive |
| c1ccc2cc3c(ccc4ccccc43)cc2c1 | 65.8 µM (active) | – |
| CC(C)(C)c1ccc(O)c(C(C)(C)C)c1 | 96.5 µM (active) | – |
| CN1CCN(c2ccccc2/C=C2\SCCN(c3ccc(Cl)c(Cl)c3)C2=O)CC1 | – | inactive |
| CC1=C(/C=C/C(C)=C/C=C/C(C)=C/C(=O)O)C(C)(C)CCC1 | 34.7 µM (active) | – |
| CCCCCCCCCCCCc1ccccc1S(=O)(=O)O | 40 µM (active) | – |
| CCCCCCCCCCCCCC[N+](C)(C)C | 7.85 µM (active) | – |
| ClC1=C(Cl)C(Cl)(Cl)C(Cl)=C1Cl | 3.14 µM (active) | – |
| NC(=O)N(O)[C@@H]1C=C[C@H](Oc2cccc(Oc3ccc(F)cc3)c2)C1 | 30.5 µM (active) | – |
| CCCCCCCCCCCCN1CCCC1=O | 87.8 µM (active) | – |
| CCC(=C(c1ccc(O)cc1)c1ccc(OCCN(C)C)cc1)c1ccccc1 | 58.4 µM (active) | – |
